The list shows a part of the results. The hit rate among all sequences tested is not known here.

This assay deals with furin, P09958. Briefly: furin cleavage Z-score vs untreated control; higher = more cleavage, active = 3.5 or more, inactive = 1 or less, 8 variable residues between constant flanks. The method, boiled down: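 Furin cleavage was scored on 8-mer peptides joined to a cDNA oligonucleotide and bound to magnetic beads at the N-terminus. Digestion with purified furin (1:10 enzyme:substrate, 0.01 ml, 50 mM HEPES pH 7.5, CaCl2, NaCl) lasted 7.5, 15 or 30 min. Freed DNA was tagged with adapters by PCR, sequenced and counted; the cleavage Z-score is the lowess-adjusted log count versus furin-free reactions, scaled by median absolute deviation.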
Chain of furin, P09958 (P09958 whole entry): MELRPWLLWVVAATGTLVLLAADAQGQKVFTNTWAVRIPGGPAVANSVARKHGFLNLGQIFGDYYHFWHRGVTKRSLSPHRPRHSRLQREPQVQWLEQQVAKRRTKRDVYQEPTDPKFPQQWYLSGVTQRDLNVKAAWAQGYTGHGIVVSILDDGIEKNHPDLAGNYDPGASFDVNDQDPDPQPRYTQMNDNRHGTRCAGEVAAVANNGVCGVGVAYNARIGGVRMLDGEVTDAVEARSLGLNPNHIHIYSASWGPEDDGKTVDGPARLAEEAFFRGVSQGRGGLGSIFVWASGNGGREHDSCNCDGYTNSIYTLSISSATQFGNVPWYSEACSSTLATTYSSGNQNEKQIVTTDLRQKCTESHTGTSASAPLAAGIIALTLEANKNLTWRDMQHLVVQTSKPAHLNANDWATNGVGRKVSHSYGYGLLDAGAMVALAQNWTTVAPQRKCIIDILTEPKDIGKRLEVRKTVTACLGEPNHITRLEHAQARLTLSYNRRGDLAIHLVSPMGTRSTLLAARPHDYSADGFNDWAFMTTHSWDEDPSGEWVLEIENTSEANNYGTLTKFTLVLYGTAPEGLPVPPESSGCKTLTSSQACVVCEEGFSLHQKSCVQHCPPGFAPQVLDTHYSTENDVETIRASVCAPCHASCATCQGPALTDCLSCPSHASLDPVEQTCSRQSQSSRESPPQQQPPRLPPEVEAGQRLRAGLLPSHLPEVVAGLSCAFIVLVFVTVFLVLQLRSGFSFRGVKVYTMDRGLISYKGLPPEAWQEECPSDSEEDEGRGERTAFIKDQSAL

As for CATTPCSGSIAGNASASA [HC1924], the “furin cleavage Z-score” value (7.5 min) is -0.658 (inactive), the “furin cleavage Z-score” value (15 min) is -0.276 (inactive) and the “furin cleavage Z-score” value (30 min) is -1.61 (inactive).
The matching figures for CAEVPCHMPSAGNASASA [HC2366]: 0.437 (inactive), 1.57 and 0.743 (inactive).
In the same order, the values of CAPSLKATCTAGNASASA [HC1265] are 0.563 (inactive), 1.42 and 0.215 (inactive).
The matching figures for CATGPCTPLPAGNASASA [HC1194]: -0.592 (inactive), -0.46 (inactive) and 0.602 (inactive).
On to CADIINGLPVAGNASASA [HC658], for which the “furin cleavage Z-score” value (7.5 min) is -0.191 (inactive), the “furin cleavage Z-score” value (15 min) is -0.925 (inactive) and the “furin cleavage Z-score” value (30 min) was -0.966 (inactive).
As for CAMEECSHHLAGNASASA [HC1735], the “furin cleavage Z-score” value (7.5 min) was 0.695 (inactive), the “furin cleavage Z-score” value (15 min) was -0.107 (inactive) and the “furin cleavage Z-score” value (30 min) is -0.123 (inactive).
In the same order, the values of CAELNRSKRSAGNASASA [FS-927] are 10.6 (active), 9.86 (active) and 8.24 (active).
In the same order, the values of CAEKERSKRSAGNASASA [FS-1626] are 9.14 (active), 7.38 (active) and 7.92 (active).
The matching figures for CAELNRSKKDAGNASASA [FS-232]: 0.785 (inactive), 0.28 (inactive) and 0.715 (inactive).
CASSARNKRSAGNASASA [FS-94]: the “furin cleavage Z-score” value by setting is: (7.5 min) 11.8 (active); (15 min) 11.6 (active); (30 min) 8.13 (active).
In the same order, the values of CASKERSKRSAGNASASA [FS-1568] are 12.6 (active), 10.6 (active) and 9.24 (active).
Regarding CALLLLLALPAGNASASA [HC559], the “furin cleavage Z-score” value runs as follows: (7.5 min) -0.496 (inactive); (15 min) -0.0246 (inactive); (30 min) -1.1 (inactive).
The matching figures for CATDPCSGSWAGNASASA [HC1851]: -1.13 (inactive), -1.19 (inactive) and -1.08 (inactive).
The matching figures for CAAILDMIAGAGNASASA [HC332]: 0.577 (inactive), 0.516 (inactive) and -0.84 (inactive).
In the same order, the values of CASKAHGIDPAGNASASA [HC795] are -1.17 (inactive), -1.03 (inactive) and 1.13.
Take CASKSLSKRSAGNASASA [FS-721]: the “furin cleavage Z-score” value (7.5 min) is 8.05 (active), the “furin cleavage Z-score” value (15 min) was 10.1 (active) and the “furin cleavage Z-score” value (30 min) was 6.73 (active).
In the same order, the values of CATVPCSGSWAGNASASA [HC1850] are -0.242 (inactive), -1.82 (inactive) and -1.24 (inactive).
In the same order, the values of CARHYRPTGYAGNASASA [FS-2682] are -1.08 (inactive), -0.433 (inactive) and -0.26 (inactive).
As to CARKRRGTGYAGNASASA [FS-2565], the “furin cleavage Z-score” value is, setting by setting: (7.5 min) 9.5 (active); (15 min) 11.3 (active); (30 min) 9.57 (active).
For CARKRRGTKGAGNASASA [FS-1959], the “furin cleavage Z-score” value runs as follows: (7.5 min) 8.4 (active); (15 min) 9.53 (active); (30 min) 8.24 (active).
In the same order, the values of CARKDRRKKGAGNASASA [FS-2035] are 0.369 (inactive), 0.879 (inactive) and 1.04.
In the same order, the values of CARKRRIVSGAGNASASA [FS-2348] are -0.706 (inactive), 0.0646 (inactive) and -1.35 (inactive).
As to CARKRREAESAGNASASA [FS-2972], the “furin cleavage Z-score” value is 12 (active) (7.5 min), 12.2 (active) (15 min) and 8.7 (active) (30 min).
In the same order, the values of CATDALMTGYAGNASASA [HC879] are 0.343 (inactive), 0.0305 (inactive) and 0.976 (inactive).
Regarding CARKRRSIRYAGNASASA [FS-2975], the “furin cleavage Z-score” value is 8.7 (active) (7.5 min), 10.2 (active) (15 min) and 9.27 (active) (30 min).
The matching figures for CAPPDSDAESAGNASASA [HC1349]: -1.81 (inactive), -1.84 (inactive) and -0.313 (inactive).
In the same order, the values of CAVVCESMSYAGNASASA [HC93] are 1.27, 1.17 and 0.112 (inactive).
In the same order, the values of CAGLPVCQDHAGNASASA [HC934] are -1.12 (inactive), -0.715 (inactive) and -0.789 (inactive).
As to CAMEECSQHVAGNASASA [HC1770], the “furin cleavage Z-score” value (7.5 min) was 0.37 (inactive), the “furin cleavage Z-score” value (15 min) was -0.816 (inactive) and the “furin cleavage Z-score” value (30 min) is 0.885 (inactive).
On to CAGLAGAAIGAGNASASA [HC1077], for which the “furin cleavage Z-score” value was 0.0949 (inactive) (7.5 min), -0.583 (inactive) (15 min) and -1.05 (inactive) (30 min).
In the same order, the values of CATTPCSGSRAGNASASA [HC1933] are -1.1 (inactive), 1.02 and 0.7 (inactive).
Regarding CAEWVVCCSMAGNASASA [HC2128], the “furin cleavage Z-score” value (7.5 min) is -0.594 (inactive), the “furin cleavage Z-score” value (15 min) was 0.0553 (inactive) and the “furin cleavage Z-score” value (30 min) was 0.122 (inactive).
In the same order, the values of CANKRRGGTAAGNASASA [WN5] are -0.513 (inactive), -0.365 (inactive) and 0.516 (inactive).
The matching figures for CARKRRGGPSAGNASASA [FS-2564]: 3.55 (active), 5.66 (active) and 4.4 (active).
The matching figures for CARKRRTATYAGNASASA [FS-2977]: 4.55 (active), 6.85 (active) and 6.75 (active).
On to CARKRRTGFGAGNASASA [FS-2978], for which the “furin cleavage Z-score” value by setting is: (7.5 min) -1.31 (inactive); (15 min) 1.08; (30 min) 1.25.
The matching figures for CARKHPDATYAGNASASA [HC454]: -0.794 (inactive), -0.15 (inactive) and -3 (inactive).
In the same order, the values of CARKRRCSLSAGNASASA [FS-1829] are 4.81 (active), 7.32 (active) and 6.54 (active).
With CATDVVCCSMAGNASASA [HC2118], the “furin cleavage Z-score” value runs as follows: (7.5 min) 1.2; (15 min) 0.0514 (inactive); (30 min) -0.681 (inactive).
In the same order, the values of CAFIPVENLEAGNASASA [HC758] are -2.14 (inactive), -0.887 (inactive) and -1.28 (inactive).
In the same order, the values of CAMEECSVHLAGNASASA [HC1730] are -0.159 (inactive), -0.406 (inactive) and 0.608 (inactive).
In the case of CAMDYRGRRKAGNASASA [FS-1544], the “furin cleavage Z-score” value is, setting by setting: (7.5 min) -0.964 (inactive); (15 min) -0.642 (inactive); (30 min) 0.39 (inactive).
The matching figures for CAEPLRKKKKAGNASASA [FS-1320]: -0.899 (inactive), -0.615 (inactive) and -0.879 (inactive).
In the same order, the values of CARQGRSGQKAGNASASA [FS-2063] are -0.381 (inactive), 0.885 (inactive) and -0.813 (inactive).
In the same order, the values of CARRRRKQRKAGNASASA [FS-2791] are 2.34, 4.43 (active) and 4.61 (active).
As to CACRRRRRRKAGNASASA [FS-583], the “furin cleavage Z-score” value (7.5 min) was 7.53 (active), the “furin cleavage Z-score” value (15 min) was 8.14 (active) and the “furin cleavage Z-score” value (30 min) was 6.13 (active).
In the same order, the values of CAEPRRSRRKAGNASASA [FS-23] are 3.35, 6.04 (active) and 5.36 (active).
In the same order, the values of CAEPHRRRRKAGNASASA [FS-415] are 4.43 (active), 5.99 (active) and 6.78 (active).

Source of the values: the supplement of paper PMC3545927.
